FEN1 inhibitor: inhibitors of human flap endonuclease 1; Recombinant FEN1 flap cleavage, fluorescence, 15 min; Potency, µM (series often up to 114 µM), inactives show at the top dose activity change, negative = inhibition, actives largely listed as inhibitors; AID 588795; hit rate 0.35% among 390,000; further: on the % scale 0 is the no-effect control and ±100 the full control effect; nearly all actives have a fitted effect of over 65% in size
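Nuclease activity of 10 nM FEN1 was measured after 15 min of room-temperature exposure to titrated compounds, by adding 50 nM flap substrate and reading plates at 0 and 15 min.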
Pol iota inh: blocks human DNA polymerase iota activity; Q9UNA4; Pol iota fluorescent replication assay, 10 min; hit rate 1% among 390,000; Potency, µM (titrated, usually from 115 µM), inactives show at the highest dose activity, negative = inhibition, hits mostly inhibitors; AID 588590
Target sequence (Q9UNA4 whole entry, looked up): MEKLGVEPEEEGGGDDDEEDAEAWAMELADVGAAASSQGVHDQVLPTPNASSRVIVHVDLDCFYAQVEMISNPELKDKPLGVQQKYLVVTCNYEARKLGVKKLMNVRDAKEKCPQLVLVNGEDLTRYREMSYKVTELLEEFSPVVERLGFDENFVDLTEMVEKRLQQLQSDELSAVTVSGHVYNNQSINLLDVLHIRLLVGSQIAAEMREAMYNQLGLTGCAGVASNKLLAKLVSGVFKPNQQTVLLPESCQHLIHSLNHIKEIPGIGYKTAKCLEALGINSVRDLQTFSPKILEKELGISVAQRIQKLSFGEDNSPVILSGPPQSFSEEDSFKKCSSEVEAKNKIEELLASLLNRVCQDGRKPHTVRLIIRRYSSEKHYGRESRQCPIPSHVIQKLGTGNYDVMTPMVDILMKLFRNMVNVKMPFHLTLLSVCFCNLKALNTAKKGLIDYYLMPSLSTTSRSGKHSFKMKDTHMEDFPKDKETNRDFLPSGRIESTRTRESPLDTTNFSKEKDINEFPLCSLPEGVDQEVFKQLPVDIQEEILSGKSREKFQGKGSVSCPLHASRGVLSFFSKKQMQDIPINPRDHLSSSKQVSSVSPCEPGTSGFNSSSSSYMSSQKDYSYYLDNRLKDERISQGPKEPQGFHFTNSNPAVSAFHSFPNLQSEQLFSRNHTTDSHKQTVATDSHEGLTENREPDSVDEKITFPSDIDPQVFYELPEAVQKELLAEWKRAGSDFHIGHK
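Fluorescent replication assay read twice, at 0 min and 10 min after adding 50 nM (final) substrate. Enzyme (10 nM) and compounds were first incubated 15 min at room temperature; enzyme-free buffer wells were negative controls.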
Pol kappa inh: DNA polymerase kappa (human) inhibition; hit rate 0.53% among 400,000; Potency, µM (doses to about 107 µM), inactives show at the top dose activity, negative = inhibition, hits mostly inhibitors; Q9UBT6; purified Pol kappa, fluorescent DNA synthesis assay, 10 min; further: on the % scale 0 is the no-effect control and ±100 the full control effect
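Fluorescent qHTS in 1536-well format: enzyme (10 nM) and compound sat 15 min at room temperature before 50 nM substrate (final) was added. Signal taken at 0 and 10 min; no-enzyme buffer wells were negative controls.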
Pol beta inh: blocks human DNA polymerase beta activity | P06746 | Pol beta primer extension/strand displacement, fluorescence kinetic | Potency, µM (series often up to 114 µM), inactives show top-dose activity change, negative = inhibition, hits mostly inhibitors | hit rate 1.3% among 340,000 | AID 485314; further: on the % scale 0 is the no-effect control and ±100 the full control effect
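Curves were derived by four-parameter Hill fits of normalized qHTS data. The kinetic fluorescent primer-extension read was taken at 0 and 10 min after 50 nM substrate, following a 15 min room-temperature preincubation of 10 nM enzyme with compounds.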
WRN inhibitor: inhibitors of human WRN helicase. Q14191. WRN helicase unwinding, fluorescent forked duplex, kinetic. Potency, µM (doses to about 114 µM), inactives show at the highest dose activity change, negative = inhibition, hits mostly inhibitors. hit rate 0.46% among 360,000. AID 651768; further: on the % scale 0 is the no-effect control and ±100 the full control effect; nearly all actives have a fitted effect of over 55% in size
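Primary qHTS, 1536-well format. 20 nM WRN + compound, 15 min RT; start with 100 nM forked fluorophore/quencher duplex, 2 mM ATP (final); kinetic read ex 525/em 598 nm.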
Pol eta inh: DNA polymerase eta (human) inhibition. Q9Y253. recombinant Pol eta, fluorescent DNA replication assay. Potency, µM (titrated, usually from 114 µM), for inactives: top-dose activity change, negative = inhibition, usual class: inhibitors. hit rate 1.2% among 390,000; further: on the % scale 0 is the no-effect control and ±100 the full control effect
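Pol eta (10 nM) was preincubated with compounds for 15 min at room temperature, after which fluorescent replication substrate (50 nM final) was added to start the reaction. Fluorescence was read kinetically at 0 and 10 min.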
Starred values were filed as active, the others as inactive; ? = inconclusive; nt = no result given; ! = not active in a repeat; [ ] = another dose, or the depositor's remark. Most compounds without a hit are left out; they make up all but 2.4% or so of the library. The call rests on the fitted dose curve; in most records, active means well fitted curve in the direction sought with a large enough effect; inconclusive means small, poorly fitted or top-dose-only effect, or another doubt; inactive means no such curve, though single readings can be large; an effect the other way counts as inactive or inconclusive. Potency means the concentration at half of the fitted maximal effect.

SMILES | FEN1 inhibitor | Pol iota inh | Pol kappa inh | Pol beta inh | WRN inhibitor | Pol eta inh
O=Nc1[nH]c(=O)c(/C=C(\O)c2ccccc2)nc1NO | ? | 4µM* | -17% | ? | -15% | ?
CCCC1=NN2C(=N)/C(=C\c3ccc(OCCOc4ccc(NC(C)=O)cc4)c(OC)c3)C(=O)N=C2S1 | -1% | 62% | -13% | ? | 3%[11.6 µM] | 79µM*
Cc1c2ccccc2nc2c(F)c(NCCO)c(F)c(F)c12 | ? | ? | 79µM* | ? | ? | ?
COc1cc(/C=C2/C(=O)NN(c3ccc(Cl)cc3)C2=O)cc(Br)c1O | 14% | ? | -21% | ? | -23% | -13%
Cc1ccc(SCC(CC(C)C)N2CCN(C)CCC2=O)cc1 (configuration not stated) | -11% | 1% | 3% | nt | nt | nt
C[n+]1ccc(/C=C/c2ccc(C=S)cc2)c2ccccc21 | 50µM* | 89µM* | -23% | nt | nt | nt
Cc1nn2c(-c3cccc(NC(=O)CN4CCOCC4)c3)nnc2c2ccccc12 | ? | 40µM* | 1%[60.1 µM] | nt | -5%[11.6 µM] | ?
O=C(CSc1nn(-c2ccccc2)c(=S)s1)Nc1ncccn1 | -8% | 27% | -5% | 1% | -9% | 4%
COc1ccccc1C1C2=C(N=c3s/c(=C/c4cccc(OCC(=O)O)c4)c(=O)n31)c1ccccc1CC2 (configuration not stated) | -21% | ? | -31% | 50µM* | -32% | 40µM*
CSc1ncc2c(n1)-c1ccccc1N(Cc1ccccc1)S2(=O)=O | -1% | 16% | -9% | 18% | nt | -6%
C/C(=N\NC(=O)c1cc(C)nc2ccccc12)c1ccco1 | 6% | 145% | -6% | ? | -8% | -2%
O=C1c2cccc3c([N+](=O)[O-])ccc(c23)C(=O)N1O | 3.2µM* | -13% | -1% | ? | -26% | 2.8µM*
COC(=O)c1ccc2c(c1)C(C)(C)C(/C=C/c1ccc(OC)c(OC)c1OC)=[N+]2C | ? | ? | ? | ? | 50µM* | -3%
COc1ccc(N2Cc3cccc(C(=O)O)c3C2=O)cc1 | -16% | ? | ? | 7.1µM* | 50µM* | 4µM*
CN(C)CC(C(=O)c1ccccc1)c1ccccc1 (configuration not stated) | -1% | 32µM* | -1% | 2% | ? | -15%
CC(/C=C1\SC(=S)N(C(C(=O)O)c2ccccc2)C1=O)=C\c1ccccc1 (configuration not stated) | -16% | ? | ? | 18% | -10%[11.6 µM] | 89µM*
COCCCNC(=O)c1ccc(Cn2c(=O)c3ccccc3n(Cc3c(C)cc(C)cc3C)c2=O)cc1 | -2% | -14% | -3% | 16% | nt | -18%
Cc1cc(C)cc(-n2c3nc4ccccc4nc3c3c(=O)n(Cc4ccco4)cnc32)c1 | -8% | 2% | -11% | 35µM* | -11% | ?
O=C(Cn1ccn(-c2ccc(F)cc2)c(=O)c1=O)NCCc1ccccc1 | 18% | 23% | -24% | 4% | nt | -16%
Cc1ccc(C)c(N2CCN(C(=O)c3c4c(nc5ccccc35)C(=O)N(C3CCCCC3)C4)CC2)c1 | 1% | 3% | -1% | 7% | nt | -11%
CC(C)(C)C(=O)c1sc2nc(-c3cccs3)cc(C(F)(F)F)c2c1N | 11% | 8% | 2% | 3% | 100µM* | -11%
CC(C(=O)N(C)C1CCS(=O)(=O)C1)N1C(=O)/C(=C/c2cccs2)SC1=S (configuration not stated) | 19% | 28% | -2% | -25% | -4% | -12%
COCCN1C(=O)/C(=C/c2ccc(N3CCCC3)cc2C)SC1=S | 3% | ? | -7% | 17% | 79µM* | -19%
CCC1=Nc2cc(C(=O)NC(C)c3ccccc3)ccc2Sc2ccc(Cl)cc21 (configuration not stated) | -1% | 10% | 0% | -22% | nt | -14%
COc1ccc2c(c1)Cc1sc(NC(=O)c3ccccc3C)nc1-2 | ? | 3.5µM* | -10% | 12% | nt | nt
SMILES | FEN1 inhibitor | Pol iota inh | Pol kappa inh | Pol beta inh | WRN inhibitor | Pol eta inh
C=CCOc1ccc(/C=C2\SC(=S)N(NS(=O)(=O)c3ccc(C)cc3)C2=O)cc1 | -20% | ? | -11% | ? | ? | 50µM*
COc1ccc2[nH]c(C(=O)N/N=C/c3ccc(OC)c(O)c3)cc2c1 | -12% | 31% | ? | 28µM* | -15% | ?
COc1ccc(Cl)cc1NC(=O)c1c(NCc2ccc(C)o2)sc2c1CCC(C)C2 (configuration not stated) | -9% | 5% | -13%[60.1 µM] | 1% | nt | -11%
Cc1nnc(NC(=O)C2CCN(S(=O)(=O)c3cc([N+](=O)[O-])ccc3Cl)CC2)o1 | 18% | 18% | 0% | nt | 7% | -19%
COc1ccc(NC(=O)CSc2ccc(-c3cccs3)nn2)cc1 | -5% | 89µM* | -4% | 0% | nt | -12%
Cc1ccccc1NC(=O)CCS(=O)(=O)c1ccc(Br)s1 | -5% | ? | ? | 35µM* | -21% | ?
O=C1NN(c2cccc(Br)c2)C(=O)/C1=C/c1cccs1 | -1% | ? | -5% | -2% | 2% | 79µM*
CSc1ccc(/C=C2\C(=N)N3N=C(CC(=O)N4CCOCC4)SC3=NC2=O)cc1 | 17% | ? | ? | 3% | -4%[57.1 µM] | -24%
Cc1cc(C(=O)N2CCN(S(=O)(=O)c3ccccc3C#N)CC2)c(C)o1 | -3% | 31% | -15% | nt | -10% | -25%
CC1(C)Cc2c(sc3[nH]c(=S)n(Cc4ccco4)c(=O)c23)CO1 | -15% | 4% | -6%[60.1 µM] | -11% | -24% | -6%
CCc1c(C)sc2c1CCN(C(=O)Nc1cc(C)ccc1OC)C2c1ccc(F)cc1 (configuration not stated) | 11% | 17% | -7%[60.1 µM] | -1% | nt | -18%
CCC(=O)Nc1nnc(Sc2ccc(N(C)C)cc2)s1 | -1% | ? | -9% | 50µM* | -29% | -4%
COc1ccc(C2/C=C\CN(S(=O)(=O)CC34CCC(CC3=O)C4(C)C)CC(=O)N2Cc2ccc(F)cc2)cc1 (configuration not stated) | 5% | 2% | 8% | nt | nt | nt
O=c1cc(-c2ccccc2O)oc2cc(O)cc(O)c12 | nt | nt | -4%[19.4 µM] | nt | nt | nt
CN(C)CCNC(=O)c1ccc(-n2c(-c3ccccc3)cc3c2CCCC3)cc1 | -1% | -14% | -11% | 1% | nt | -10%
Oc1c(/C=N/c2ccccn2)sc2ccccc12 | -20% | 18% | -15% | 22µM* | -8% | -17%
CC1CCN(Cc2c(O)ccc3c2O/C(=C\c2ccco2)C3=O)CC1 | 4% | ? | ? | 11µM* | ? | 56µM*
O=C(O)c1ccccc1NS(=O)(=O)c1ccc(NN=Cc2cccc(Cl)c2)c([N+](=O)[O-])c1 | ? | ? | -28% | nt | ? | 20µM*
Cc1ccc(CNc2ccc3nnc(-c4ccccc4)n3n2)cc1 | 12% | 28% | 0% | 56µM* | -2% | ?
Nc1ccccc1N=c1ssnc1Cl | 1% | ? | -1% | -5% | -3% | -22%
CCOc1cc(/C=N/NC(=O)c2nnn(-c3nonc3N)c2C)ccc1OCc1ccc(F)cc1 | 16% | 28% | 0% | 1% | 1% | -5%

Screening results as filed in PubChem.
